From ChEMBL document CHEMBL1961873, “Compounds: GSK PKIS; Assays: Nanosyn kinase panel” (2012)

Each molecule was assayed against Serine/threonine-protein kinase PAK 5 (Homo sapiens) (UniProt Q9P286). Conditions: at 1 µM.
Sequence of Serine/threonine-protein kinase PAK 5 (Homo sapiens) (Q9P286 whole entry, looked up): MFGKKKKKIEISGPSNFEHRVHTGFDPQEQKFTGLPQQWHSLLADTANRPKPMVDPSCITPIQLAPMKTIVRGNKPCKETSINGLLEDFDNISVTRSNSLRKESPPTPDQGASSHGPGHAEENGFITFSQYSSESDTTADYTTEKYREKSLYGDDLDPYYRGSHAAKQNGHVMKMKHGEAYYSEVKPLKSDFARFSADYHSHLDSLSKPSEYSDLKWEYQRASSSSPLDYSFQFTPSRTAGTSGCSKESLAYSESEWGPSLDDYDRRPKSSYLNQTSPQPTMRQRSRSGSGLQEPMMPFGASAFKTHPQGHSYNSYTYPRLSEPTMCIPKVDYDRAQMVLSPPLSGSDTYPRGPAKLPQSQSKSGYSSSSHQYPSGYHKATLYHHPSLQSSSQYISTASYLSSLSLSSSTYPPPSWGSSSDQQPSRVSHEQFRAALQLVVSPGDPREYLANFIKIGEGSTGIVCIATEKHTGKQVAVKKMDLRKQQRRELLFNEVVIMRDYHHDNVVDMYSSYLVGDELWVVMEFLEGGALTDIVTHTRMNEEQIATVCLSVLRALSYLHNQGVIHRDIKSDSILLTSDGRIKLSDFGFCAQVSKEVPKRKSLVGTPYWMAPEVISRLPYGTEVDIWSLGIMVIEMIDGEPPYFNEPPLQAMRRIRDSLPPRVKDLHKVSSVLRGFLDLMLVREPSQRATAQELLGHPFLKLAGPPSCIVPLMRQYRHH
Molecule `CN1CCC(n2cnc(-c3ccc(F)cc3)c2-c2ccnc(N)n2)CC1` has an inhibition of 3.69%. Molecule `NC(=O)c1sc(-n2cnc3ccc(C(F)(F)F)cc32)cc1OCc1ccccc1Br` has an inhibition of 3.21%. Work on `CN(C)CCOc1ccc(-c2nc(-c3ccncc3)c(-c3ccc4c(c3)CC/C4=N\O)[nH]2)cc1` yielded an inhibition of 7.07%. `CCCN(CCS(C)(=O)=O)Cc1ccc(-c2ccc3ncnc(Nc4ccc(OCc5cccc(F)c5)c(Cl)c4)c3c2)o1` was tested, and the inhibition was 9.68%. With `CCc1nn2ncccc2c1-c1ccnc(NC2CC2)n1` the inhibition was 0.37%. `CCNC(=O)O[C@H]1CN[C@H](C#Cc2cc3ncnc(Nc4ccc(OCc5cccc(F)c5)c(Cl)c4)c3s2)C1` showed an inhibition of 2.54%. `CNC(=O)c1cccc(C#Cc2cncnc2Nc2ccc(OCc3cccc(F)c3)c(Cl)c2)c1` gave an inhibition of -2.53%. With `CCN1CCC(CC(=O)Nc2n[nH]c3nnc(-c4cccc(F)c4F)cc23)CC1` the inhibition was 0.92%. `c1cc(-c2cnn3nc(N4CCOCC4)ccc23)nc(NC2CC2)n1` gave an inhibition of 1.19%. Work on `CS(=O)(=O)CCNCc1coc(-c2ccc3ncnc(Nc4ccc(OCc5ccccc5)cc4)c3c2)c1` yielded an inhibition of 3.38%. `COc1ccc(-c2cc3c(N)ncnc3o2)cc1` gave an inhibition of -1.65%. `N#Cc1c(NC(=O)CN2CCOCC2)sc2c1CCCC2` gave an inhibition of 3.24%. `Clc1ccc(-c2nn3ncccc3c2-c2ccnc(Nc3ccccc3)n2)cc1` was tested, and the inhibition was -0.84%. Molecule `COc1cc(/C=N/Nc2ncnc3[nH]ncc23)ccc1O` has an inhibition of 11.8%. `CC(C)(CO)CNC(=O)c1ccc2c(c1)/C(=N/Nc1ccc(S(N)(=O)=O)cc1)C(=O)N2` gave an inhibition of 0.12%. `Cc1ccc(O)cc1Nc1ccnc2cc(-c3ccccn3)ccc12` gave an inhibition of 0.07%. In the case of `Fc1ccc(-c2nn3ccccc3c2-c2ccncc2)cc1`, the inhibition is reported as -4.35%. `c1ccc(-c2nc3n(c2-c2ccc4c(c2)OCO4)CCC3)nc1` was tested, and the inhibition was -0.63%. Work on `N#Cc1c(NC(=O)c2ccc(F)cc2)sc2c1CCCC2` yielded an inhibition of -0.51%. Work on `COc1cc(N2CCN(C(C)C)CC2)ccc1Nc1nc(Nc2ccc(F)cc2C(N)=O)c2cc[nH]c2n1` yielded an inhibition of 27.4%. `COc1cc2c(cc1Nc1nc(Nc3ccsc3C(N)=O)c3cc[nH]c3n1)N(C(=O)CN(C)C)CCC2(C)C` gave an inhibition of -3.07%. Work on `O=S(=O)(CCNCc1ccc(-c2ccc3ncnc(Nc4ccc(OCc5cccc(F)c5)c(Cl)c4)c3c2)o1)c1ccccc1` yielded an inhibition of 5.17%. `CCOc1ccc2c(-c3ccnc(Nc4cccc(C(F)(F)F)c4)n3)cnn2n1` showed an inhibition of -0.74%. Molecule `Cc1ccc2c(-c3ccnc(Nc4ccccc4)n3)c(-c3ccc(F)cc3)nn2n1` has an inhibition of 2.93%. `CNC(=O)c1cc(-c2ccc(F)cc2)cc(-c2ccc(S(=O)(=O)N3CCCC3)cc2)c1N` was tested, and the inhibition was 3.67%. Work on `CCn1cc(-c2ccnc3[nH]ccc23)c(-c2cccc(NC(=O)Nc3ccc(OCc4ccccc4)cc3)c2)n1` yielded an inhibition of -3.66%. `COc1cc(Nc2nccc(Nc3ccc4c(C)n[nH]c4c3)n2)cc(OC)c1OC` showed an inhibition of 15.3%. For `CCn1c(-c2nonc2N)nc2c(C#CC(C)(C)O)nc(OC[C@H](N)c3ccccc3)cc21`, the inhibition was 70.9%. `c1ccc(COc2ccc(Nc3ncnc4ccc(-c5ccco5)cc34)cc2)cc1` showed an inhibition of -4.07%. For `Nc1ncc(-c2cccc(S(N)(=O)=O)c2)c2scc(-c3ccc(F)c(Cl)c3)c12`, the inhibition was 3.74%. Molecule `CS(=O)(=O)CCNCc1ccc(-c2ccc3ncnc(Nc4ccc(OCc5ccccc5)c(C(F)(F)F)c4)c3c2)o1` has an inhibition of 3.73%. `CCN(CC)S(=O)(=O)c1ccc(OC)c(Nc2ncc(-c3ccccc3)o2)c1` was tested, and the inhibition was -0.8%. In the case of `NS(=O)(=O)c1ccc(N/N=C2\C(=O)Nc3ccc4ncccc4c32)cc1`, the inhibition is reported as 3.21%. In the case of `COC(=O)Nc1nc2ccc(Oc3ccc(NC(=O)Nc4cccc(Cl)c4)cc3)cc2[nH]1`, the inhibition is reported as 3.67%.

These molecules were tested against Serine/threonine-protein kinase PAK 6 (Homo sapiens) (UniProt Q9NQU5). Conditions: at 0.1 µM.
Sequence of Serine/threonine-protein kinase PAK 6 (Homo sapiens) (Q9NQU5 whole entry, looked up): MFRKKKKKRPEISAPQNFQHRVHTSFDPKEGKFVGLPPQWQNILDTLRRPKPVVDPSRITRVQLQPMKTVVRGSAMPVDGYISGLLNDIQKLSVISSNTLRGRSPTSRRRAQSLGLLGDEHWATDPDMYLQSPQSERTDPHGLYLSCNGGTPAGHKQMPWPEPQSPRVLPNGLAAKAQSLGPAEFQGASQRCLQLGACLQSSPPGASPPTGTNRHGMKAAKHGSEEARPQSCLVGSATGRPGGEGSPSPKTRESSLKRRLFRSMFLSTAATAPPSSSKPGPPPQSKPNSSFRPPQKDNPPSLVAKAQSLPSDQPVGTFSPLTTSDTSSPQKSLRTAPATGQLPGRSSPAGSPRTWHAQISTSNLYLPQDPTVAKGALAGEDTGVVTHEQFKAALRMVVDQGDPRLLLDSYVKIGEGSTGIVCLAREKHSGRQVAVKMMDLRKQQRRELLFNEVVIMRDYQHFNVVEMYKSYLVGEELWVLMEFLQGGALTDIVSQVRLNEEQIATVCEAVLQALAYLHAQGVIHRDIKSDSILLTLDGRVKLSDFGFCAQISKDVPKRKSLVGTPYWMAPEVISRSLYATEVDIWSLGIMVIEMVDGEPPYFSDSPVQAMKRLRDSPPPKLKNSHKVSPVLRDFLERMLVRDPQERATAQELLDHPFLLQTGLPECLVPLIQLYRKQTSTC
`CN1CCC(n2cnc(-c3ccc(F)cc3)c2-c2ccnc(N)n2)CC1` showed an inhibition of -8.92%. `NC(=O)c1sc(-n2cnc3ccc(C(F)(F)F)cc32)cc1OCc1ccccc1Br` was tested, and the inhibition was -5.11%. Work on `CN(C)CCOc1ccc(-c2nc(-c3ccncc3)c(-c3ccc4c(c3)CC/C4=N\O)[nH]2)cc1` yielded an inhibition of -7.61%. Molecule `CCCN(CCS(C)(=O)=O)Cc1ccc(-c2ccc3ncnc(Nc4ccc(OCc5cccc(F)c5)c(Cl)c4)c3c2)o1` has an inhibition of -9.75%. Molecule `CCc1nn2ncccc2c1-c1ccnc(NC2CC2)n1` has an inhibition of -9.47%. Molecule `CCNC(=O)O[C@H]1CN[C@H](C#Cc2cc3ncnc(Nc4ccc(OCc5cccc(F)c5)c(Cl)c4)c3s2)C1` has an inhibition of 8.13%. `CNC(=O)c1cccc(C#Cc2cncnc2Nc2ccc(OCc3cccc(F)c3)c(Cl)c2)c1` gave an inhibition of 9.54%. For `CCN1CCC(CC(=O)Nc2n[nH]c3nnc(-c4cccc(F)c4F)cc23)CC1`, the inhibition was 4.45%. `c1cc(-c2cnn3nc(N4CCOCC4)ccc23)nc(NC2CC2)n1` showed an inhibition of 4.42%. `CS(=O)(=O)CCNCc1coc(-c2ccc3ncnc(Nc4ccc(OCc5ccccc5)cc4)c3c2)c1` gave an inhibition of -4%. With `COc1ccc(-c2cc3c(N)ncnc3o2)cc1` the inhibition was -8.16%. `N#Cc1c(NC(=O)CN2CCOCC2)sc2c1CCCC2` gave an inhibition of 0.72%. `Clc1ccc(-c2nn3ncccc3c2-c2ccnc(Nc3ccccc3)n2)cc1` gave an inhibition of 7.89%. Molecule `COc1cc(/C=N/Nc2ncnc3[nH]ncc23)ccc1O` has an inhibition of -5.57%. Molecule `CC(C)(CO)CNC(=O)c1ccc2c(c1)/C(=N/Nc1ccc(S(N)(=O)=O)cc1)C(=O)N2` has an inhibition of 2.03%. In the case of `Cc1ccc(O)cc1Nc1ccnc2cc(-c3ccccn3)ccc12`, the inhibition is reported as 4.84%. For `Fc1ccc(-c2nn3ccccc3c2-c2ccncc2)cc1`, the inhibition was 4.75%. `c1ccc(-c2nc3n(c2-c2ccc4c(c2)OCO4)CCC3)nc1` was tested, and the inhibition was 4.69%. In the case of `N#Cc1c(NC(=O)c2ccc(F)cc2)sc2c1CCCC2`, the inhibition is reported as -7.52%. With `COc1cc(N2CCN(C(C)C)CC2)ccc1Nc1nc(Nc2ccc(F)cc2C(N)=O)c2cc[nH]c2n1` the inhibition was -5.81%. `COc1cc2c(cc1Nc1nc(Nc3ccsc3C(N)=O)c3cc[nH]c3n1)N(C(=O)CN(C)C)CCC2(C)C` showed an inhibition of -6.17%. With `O=S(=O)(CCNCc1ccc(-c2ccc3ncnc(Nc4ccc(OCc5cccc(F)c5)c(Cl)c4)c3c2)o1)c1ccccc1` the inhibition was 0.2%. Work on `CCOc1ccc2c(-c3ccnc(Nc4cccc(C(F)(F)F)c4)n3)cnn2n1` yielded an inhibition of -3.86%. In the case of `Cc1ccc2c(-c3ccnc(Nc4ccccc4)n3)c(-c3ccc(F)cc3)nn2n1`, the inhibition is reported as 1.48%. With `CNC(=O)c1cc(-c2ccc(F)cc2)cc(-c2ccc(S(=O)(=O)N3CCCC3)cc2)c1N` the inhibition was -9.04%. Work on `CCn1cc(-c2ccnc3[nH]ccc23)c(-c2cccc(NC(=O)Nc3ccc(OCc4ccccc4)cc3)c2)n1` yielded an inhibition of 5.15%. For `COc1cc(Nc2nccc(Nc3ccc4c(C)n[nH]c4c3)n2)cc(OC)c1OC`, the inhibition was -4.29%. `CCn1c(-c2nonc2N)nc2c(C#CC(C)(C)O)nc(OC[C@H](N)c3ccccc3)cc21` showed an inhibition of 49.4%. `c1ccc(COc2ccc(Nc3ncnc4ccc(-c5ccco5)cc34)cc2)cc1` gave an inhibition of 3.06%. `Nc1ncc(-c2cccc(S(N)(=O)=O)c2)c2scc(-c3ccc(F)c(Cl)c3)c12` was tested, and the inhibition was -2.3%. For `CS(=O)(=O)CCNCc1ccc(-c2ccc3ncnc(Nc4ccc(OCc5ccccc5)c(C(F)(F)F)c4)c3c2)o1`, the inhibition was -5.25%. In the case of `CCN(CC)S(=O)(=O)c1ccc(OC)c(Nc2ncc(-c3ccccc3)o2)c1`, the inhibition is reported as 5.19%. Work on `NS(=O)(=O)c1ccc(N/N=C2\C(=O)Nc3ccc4ncccc4c32)cc1` yielded an inhibition of -4.05%. Work on `COC(=O)Nc1nc2ccc(Oc3ccc(NC(=O)Nc4cccc(Cl)c4)cc3)cc2[nH]1` yielded an inhibition of -3.19%.
